# PI5P4Ka inh = qHTS for Inhibitors of phosphatidylinositol 5-phosphate 4-kinase (PI5P4K). max response, %. PI5P4Kalpha enzyme, ADP-Glo luminescence, 60 min; stronger effect = lower value. Phosphatidylinositol 5-phosphate 4-kinase type-2 alpha (Homo sapiens), P48426. 330,000 tested, 1.2% active; active means max response of -50% or lower; inconclusive means between -30% and -50%; inactive means -30% or higher; further: value at the top dose of about 77 µM
#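 Human PI5P4Kalpha with substrate in 0.038 M HEPES pH 7.4, 0.28 mM EGTA, 0.1% CHAPS, 5% DMSO; reaction started with 5 microM ATP (final), 60 min at room temperature. ADP formed read by ADP-Glo luminescence.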
# JMJD2A Tudor inh = qHTS Assay for Inhibitors of JMJD2A-Tudor Domain; Lysine-specific demethylase 4A (Homo sapiens), O75164; AlphaScreen JMJD2A-Tudor / H3K4me3 peptide binding; Potency, µM (top dose mostly 114 µM), actives largely listed as inhibitors; 390,000 tested, 4.4% active; further: nearly all actives have a fitted effect of over 50% in size
# G9a inh-1 = qHTS Assay for Inhibitors of Histone Lysine Methyltransferase G9a. G9a H3K9 monomethylation, AlphaScreen, 2 h. 350,000 tested, 8.8% active. Histone-lysine N-methyltransferase EHMT2 (Homo sapiens), Q96KQ7. Potency, µM (highest dose often 102 µM), hits mostly inhibitors; further: nearly all actives have a fitted effect of over 75% in size
#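 Using a bead-based AlphaScreen, monomethylated H3K9 product from 2 h room-temperature reactions (G9a 20 nM, peptide 500 nM, SAM 20 uM) was detected with 0.5 ug/mL rabbit anti-H3K9me1 antibody.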
# BAZ2B inh = qHTS Assay for Inhibitors of BAZ2B; 360,000 tested, 4.4% active; AlphaScreen BAZ2B-H3K14Ac peptide displacement; Potency, µM (series often up to 114 µM), actives largely listed as inhibitors; Bromodomain adjacent to zinc finger domain protein 2B (Homo sapiens), Q9UIF8; further: nearly all actives have a fitted effect of over 60% in size
#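 In this displacement format the biotinylated H3(5-23) peptide acetylated at Lys14 serves as ligand at 50 nM, with BAZ2B at 50 nM in PBS pH 7.4 containing 0.01% Tween-20. Donor and acceptor beads are 10 ug/mL final.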
# HP1b chromo inh = HTS for Inhibitors of HP1-beta Chromodomain Interactions with Methylated Histone Tails | AID 540317, 2011 | Chromobox protein homolog 1 (Homo sapiens), P83916 | AlphaScreen HP1-beta / biotin-H3K9me3 peptide binding | 390,000 tested, 0.56% active | Potency, µM (highest dose often 114 µM), usual class: inhibitors; further: nearly all actives have a fitted effect of over 70% in size
# Target sequence (P83916 whole entry, looked up): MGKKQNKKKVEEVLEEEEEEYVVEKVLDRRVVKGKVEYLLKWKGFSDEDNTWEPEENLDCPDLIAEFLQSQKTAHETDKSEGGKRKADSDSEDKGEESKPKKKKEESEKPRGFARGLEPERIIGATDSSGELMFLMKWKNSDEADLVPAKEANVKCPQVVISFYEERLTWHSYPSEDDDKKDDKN
#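 HP1-beta protein (50 nM final) preincubated 30 min at room temperature with biotinylated H3(1-18)K9me3 peptide (50 nM) in PBS pH 7.4, 0.01% Tween-20, then compound added for 30 min. AlphaScreen streptavidin donor/nickel chelate acceptor beads (10 ug/mL final), 30 min dark, luminescence read.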
# PLK1 PBD block = qHTS for Inhibitors of PLK1-PDB (polo-like kinase 1 - polo-box domain): Primary Screen; Plk1 PBD binding of FITC phosphopeptide, fluorescence polarization; 360,000 tested, 2.8% active; Potency, µM, usual class: inhibitors; Serine/threonine-protein kinase PLK1 (Homo sapiens), P53350; further: series mostly up to about 57 µM; nearly all actives have a fitted effect of over 65% in size
# Target sequence (P53350 whole entry, looked up, the tested form may be a part): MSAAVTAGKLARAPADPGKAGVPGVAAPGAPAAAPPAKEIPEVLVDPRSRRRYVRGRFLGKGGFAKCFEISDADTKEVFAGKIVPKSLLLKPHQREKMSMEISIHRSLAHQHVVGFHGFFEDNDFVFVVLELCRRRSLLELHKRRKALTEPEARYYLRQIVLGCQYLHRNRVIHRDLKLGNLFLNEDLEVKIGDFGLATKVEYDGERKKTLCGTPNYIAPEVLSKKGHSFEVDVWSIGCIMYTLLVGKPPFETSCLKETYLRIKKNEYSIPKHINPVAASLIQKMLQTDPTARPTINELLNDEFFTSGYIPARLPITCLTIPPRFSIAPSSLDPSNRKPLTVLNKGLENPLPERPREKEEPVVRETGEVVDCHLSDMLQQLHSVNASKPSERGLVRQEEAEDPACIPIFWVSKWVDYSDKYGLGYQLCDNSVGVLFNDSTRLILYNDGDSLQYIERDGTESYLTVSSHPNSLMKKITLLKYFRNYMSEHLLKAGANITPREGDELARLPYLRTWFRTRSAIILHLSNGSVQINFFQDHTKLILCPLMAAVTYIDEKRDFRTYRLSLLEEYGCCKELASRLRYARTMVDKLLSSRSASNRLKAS
# 12-hLO cuvette = Cuvette-Based Assay for Inhibitors of 12-hLO (12-human lipoxygenase): 8HQ Series - Round 1 | Potency, µM, actives largely listed as inhibitors | AID 2163, 2009 | shares compounds with BAZ2B inh | purified 12-hLO, cuvette UV 234 nm product formation | 35 tested, 60% active;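 active means compounds that slowed 12-hLO product formation enough to yield a measured IC50 potency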
# JMJD2E inh-1 = Inhibitors of Human Jumonji Domain Containing 2E (JMJD2E): 8HQs - Round 1; shares compounds with BAZ2B inh; JMJD2E demethylase, FDH-coupled NADH fluorescence; Potency, µM (doses to about 57 µM), hits mostly inhibitors; 130 tested, 89% active
# ME-1 growth = qHTS Assay for Compounds Blocking the Interaction Between CBF-beta and RUNX1 for the Treatment of Acute Myeloid Leukemia: ME-1 cellular proliferation | AID 504370, 2011 | Potency, µM (series often up to 56.1 µM), usual class: inhibitors | shares compounds with BAZ2B inh | 140 tested, 20% active | ME-1 cell proliferation, ATP luminescence, 48 h
# JMJD2E inh-2 = Confirmation qHTS Assay for Inhibitors of Human Jumonji Domain Containing 2E (JMJD2E). Potency, µM (highest dose often 56.8 µM), usual class: inhibitors. 140 tested, 93% active. shares compounds with JMJD2A Tudor inh. Recombinant JMJD2E, FDH-coupled NADH fluorescence (FDH is formaldehyde dehydrogenase). AID 2677, 2010
# FDH inh = Counterscreen for JMJD2E Inhibitors: qHTS Assay for Inhibitors of Formaldehyde Dehydrogenase (FDH); Potency, µM (doses to about 56.7 µM), usual class: inhibitors; shares compounds with JMJD2A Tudor inh; FDH enzyme assay, NADH fluorescence kinetic; 140 tested, 10% active; AID 2680, 2010
# JMJD2E MS inh = MALDI-TOF-MS Assay for Inhibitors of Human Jumonji Domain Containing 2E (JMJD2E); AID 2688, 2010; 45 tested, 90% active; recombinant JMJD2E demethylation, MALDI-TOF-MS; shares compounds with JMJD2A Tudor inh; Potency, µM, hits mostly inhibitors;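 active means compounds whose IC50 for blocking JMJD2E demethylation is below 100 µM; inconclusive means dose dependent effect but IC50 above 100 µM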
# G9a inh-2 = qHTS Assay for Inhibitors of Histone Lysine Methyltransferase G9a: Hit Confirmation; 370 tested, 89% active; Potency, µM, most hits filed as inhibitors; G9a H3K9 monomethylation, AlphaScreen, 2 h; shares compounds with JMJD2A Tudor inh; further: nearly all actives have a fitted effect of over 65% in size
# RGS4 inh = qHTS for Inhibitors of Regulator of G Protein Signaling(RGS) 4: Hit Validation; shares compounds with JMJD2A Tudor inh; RGS4 GAP activity, Transcreener GDP fluorescence polarization; Potency, µM, usual class: inhibitors; 25 tested, 80% active
# ADP-Glo counter = qHTS for Inhibitors of PI5P4K: ADP-Glo counter assay | shares compounds with PI5P4Ka inh | Potency, µM (titrated, usually from 76.9 µM), most hits filed as inhibitors | 1,100 tested, under 10 active | ADP-Glo detection counter-screen, luciferase luminescence, no enzyme
# TbPYK confirm = qHTS of Trypanosoma Brucei Inhibitors: Confirmatory Assay for Cherry-picked Compounds; shares compounds with PLK1 PBD block; recombinant TbPYK, Kinase-Glo ATP luminescence; Potency, µM (top dose mostly 76.9 µM), hits mostly inhibitors; 890 tested, 67% active; AID 720569, 2013; further: nearly all actives have a fitted effect of over 70% in size
# TbPYK ADP-Glo = qHTS of Trypanosoma Brucei Inhibitors: Orthogonal Assay for Cherry-picked Compounds. shares compounds with PLK1 PBD block. recombinant TbPYK, ADP-Glo luminescence, 60 min. Potency, µM (titrated, usually from 76.9 µM), usual class: inhibitors. 890 tested, 62% active; further: nearly all actives have a fitted effect of over 75% in size
# Numbers stand for hits; i = inactive; ? = inconclusive; nt = no result given; [ ] = dose if it differs, or a comment. Compounds with a hit are over-represented: about 12% of the library has one in this group of screens. Unless noted, the call rests on the fitted dose curve; in most records, active means well fitted curve in the direction sought with a large enough effect; inconclusive means small, poorly fitted or top-dose-only effect, or another doubt; inactive means no such curve, though single readings can be large; an effect the other way counts as inactive or inconclusive.
SMILES,PI5P4Ka inh,JMJD2A Tudor inh,G9a inh-1,BAZ2B inh,HP1b chromo inh,PLK1 PBD block,G9a inh-2,others
O=S(=O)(c1ccc2nc(-c3ccco3)c(-c3ccco3)nc2c1)N1CCOCC1,-77.9,79.4µM,2µM,50.1µM,i,?,nt,ME-1 growth=i;ADP-Glo counter=i;TbPYK confirm=20µM;TbPYK ADP-Glo=25.1µM
COc1ccc(C)cc1/C=C/C(=O)N1CCN(S(=O)(=O)c2cccs2)CC1,i,nt,nt,nt,nt,i,nt,
CCCCC(=O)Nc1ccc2c(c1)nc(CN1CCN(C(=O)OCC)CC1)n2C,i,i,i,i,i,i,nt,
CN(C)c1ccc(NC(=O)Nc2ccc3snnc3c2)cc1,i,i,1.26µM,i,i,i,1.59,
Cc1cc(C(=O)NC2Cc3ccccc3C2)c(C)o1,i,i,nt,i,i,i,nt,ME-1 growth=i
Cc1ccc2nc(N)[nH]c(=O)c2c1Sc1ccncc1,nt,nt,?,nt,nt,nt,11,
Oc1cc(-c2ccncc2)cc2cccnc12,nt,44.7µM,i[12.7 µM],2.82µM,i,nt,nt,JMJD2E inh-1=32.4µM;JMJD2E inh-2=15.8µM;FDH inh=i;JMJD2E MS inh=23.2
CCC(C)C(=O)OC1CC(O)C=C2C=CC(C)C(CCC(O)CC(O)CC(=O)O)C21 (stereo not drawn),nt,nt,i[2.33 µM],nt,nt,nt,nt,
O=C1C(CCC(O)c2ccc(F)cc2)C(c2ccc(O)cc2)N1c1ccc(F)cc1 (stereo not drawn),nt,nt,i[2.33 µM],nt,nt,nt,nt,ME-1 growth=i
COc1ccc(NC(=O)c2cc(C3CCCCN3C(=O)c3ccccc3)on2)c(C)c1 (stereo not drawn),i,nt,nt,nt,nt,i,nt,
COc1ccc(C(C(=O)NC(C)(C)C)n2c(-c3ccc(-c4ccccc4)cc3)nc3ccccc32)cc1 (stereo not drawn),i,nt,nt,nt,nt,i,nt,
CCC(=O)NC(c1cccs1)c1cc(Cl)c2cccnc2c1O (stereo not drawn),i,i,i,i,i,i,nt,12-hLO cuvette=1µM;JMJD2E inh-1=12.6µM;JMJD2E inh-2=12.6µM;FDH inh=i
O=C(NCc1ccccc1)c1cccc(COc2ccc3c(c2)CCC3)c1,i,i,i,i,i,i,nt,
O=C(Nc1ccc(N2CCN(c3ccc(O)cc3)CC2)cc1)Oc1ccccc1,nt,i,0.89µM,i,i,i,0.2,
CCC(=O)NC(c1ccc(C)cc1)c1ccc2cccnc2c1O (stereo not drawn),i,79.4µM,i,22.4µM,i,i,nt,12-hLO cuvette=i;JMJD2E inh-1=12.6µM;JMJD2E inh-2=12.6µM;FDH inh=i
O=C(NC(C(=O)c1ccccc1)c1ccccc1)c1ccccc1 (stereo not drawn),i,i,nt,nt,i,i,nt,
CCC(=O)NC(c1ccc(C)cc1)c1cc([N+](=O)[O-])c2cccnc2c1O (stereo not drawn),i,22.4µM,?,3.98µM,i,?,nt,12-hLO cuvette=2.3µM;JMJD2E inh-1=12.6µM;JMJD2E inh-2=12.6µM;FDH inh=i
CCC1CCCCN1Cc1cn2c(-c3ccc(Br)cc3)nnc2s1 (stereo not drawn),nt,i,i,i,i,nt,nt,
Oc1ccccc1/C=N/Nc1ncc(Br)cn1,i,i,i,i,i,i,nt,ME-1 growth=35µM
CCN(CC)c1ccc(NC(=O)c2cc(Cl)ccc2OC)cc1,i,45µM,2.5µM,?,35µM,i,1.4,
COc1ccc2[nH]cc(CCNc3ncnc4ccc(-c5ccoc5)cc34)c2c1,nt,nt,i[0.501 µM],nt,nt,nt,nt,RGS4 inh=?
O=C(Sc1nnnn1C1CCCCC1)c1cccs1,nt,nt,?,?,nt,nt,0.71,
CC(C)n1cnc2cc(NCc3ccco3)ccc21,nt,?,?,i,i,i,14.2,

# Screening data: PubChem BioAssay, National Center for Advancing Translational Sciences (NCATS)
